From PubChem BioAssay AID1159580 (chemical genetic matrix, 2015)
Values joined by “and” are separate entries in the source; they are usually repeats but may differ in a detail not shown here. Identical values can stand only once. Among all 5,500 compounds or so, about 2,000 (36%) were called active. Not shown: some 18% with an inconclusive outcome. Rule as the data show it: active = normalized growth mostly below about 0.91 (no sharp cut-off); inconclusive = no clear call, values can overlap the other calls; inactive = mostly above about 0.92. This is one part of the list.

Test: chemical genetic growth profiling, strain panel (AID 1159580);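 also: tested at 20 µM; growth read once vehicle control cultures reached saturation at 30 °C; 1 = growth at the plate median or of vehicle wells; lower values mean less growth of the strain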
Settings: growth OD

Measured: normalized growth

NC(Cc1ccc(Cl)cc1)C(=O)O (centres undefined)
inactive: S. cerevisiae deletion strains, locus YJR075W, strain HOC1, stronger effect = lower value 0.999 and 1.06 | S. cerevisiae deletion strains, locus YKL009W, strain mrt4, stronger effect = lower value 1.03 | S. cerevisiae deletion strains, locus YKL068W, stronger effect = lower value 0.994 | S. cerevisiae deletion strains, locus YKL085W, strain MDH1 (second series), stronger effect = lower value 0.994 | S. cerevisiae deletion strains, locus YKL085W, strain MDH1, stronger effect = lower value 0.994 | S. cerevisiae deletion strains, locus YKL160W, strain elf1, stronger effect = lower value 0.996 | S. cerevisiae deletion strains, locus YKL190W, strain CNB1, stronger effect = lower value 0.991 | S. cerevisiae deletion strains, locus YKR001C, strain vps1, stronger effect = lower value 1.02 | S. cerevisiae deletion strains, locus YKR026C, strain gcn3, stronger effect = lower value 1 | S. cerevisiae deletion strains, locus YKR091W, strain srl3, stronger effect = lower value 0.993 | S. cerevisiae deletion strains, locus YLL001W, strain dnm1, stronger effect = lower value 0.984 | S. cerevisiae deletion strains, locus YLL026W, stronger effect = lower value 0.999 | S. cerevisiae deletion strains, locus YLL041C, strain sdh2, stronger effect = lower value 1 | S. cerevisiae deletion strains, locus YLR027C, strain aat2, stronger effect = lower value 0.999 | S. cerevisiae deletion strains, locus YLR039C, strain RIC1, stronger effect = lower value 0.994 | S. cerevisiae deletion strains, locus YLR058C, strain SHM2, stronger effect = lower value 0.981 | S. cerevisiae deletion strains, locus YLR102C, strain apc9, stronger effect = lower value 0.998 | S. cerevisiae deletion strains, locus YLR113W, strain HOG1, stronger effect = lower value 0.971 | S. cerevisiae deletion strains, locus YLR221C, strain rsa3, stronger effect = lower value 0.996 | S. cerevisiae deletion strains, locus YLR258W, strain gsy2, stronger effect = lower value 0.988 | S. cerevisiae deletion strains, locus YLR262C, strain YPT6 (second series), stronger effect = lower value 1.02 | S. cerevisiae deletion strains, locus YLR262C, strain YPT6, stronger effect = lower value 0.955 | S. cerevisiae deletion strains, locus YLR268W, strain sec22, stronger effect = lower value 1 | S. cerevisiae deletion strains, locus YLR320W, strain mms22, stronger effect = lower value 0.996 | S. cerevisiae deletion strains, locus YLR330W, strain CHS5, stronger effect = lower value 0.992 | S. cerevisiae deletion strains, locus YLR342W, strain FKS1 (second series), stronger effect = lower value 1.02 | S. cerevisiae deletion strains, locus YLR342W, strain FKS1, stronger effect = lower value 0.999 | S. cerevisiae deletion strains, locus YLR357W, strain rsc2, stronger effect = lower value 0.977 | S. cerevisiae deletion strains, locus YLR370C, strain arc18, stronger effect = lower value 1 | S. cerevisiae deletion strains, locus YLR371W, strain rom2, stronger effect = lower value 0.993 | S. cerevisiae deletion strains, locus YLR384C, strain iki3, stronger effect = lower value 0.986 | S. cerevisiae deletion strains, locus YLR418C, strain cdc73, stronger effect = lower value 1.04 | S. cerevisiae deletion strains, locus YML016C, strain PPZ1, stronger effect = lower value 0.986 | S. cerevisiae deletion strains, locus YML032C, strain rad52, stronger effect = lower value 0.983 | S. cerevisiae deletion strains, locus YML120C, strain ndi1, stronger effect = lower value 0.993 | S. cerevisiae deletion strains, locus YML124C, strain tub3, stronger effect = lower value 0.998 | S. cerevisiae deletion strains, locus YMR058W, strain fet3, stronger effect = lower value 1.02 | S. cerevisiae deletion strains, locus YMR078C, strain ctf18, stronger effect = lower value 0.992 | S. cerevisiae deletion strains, locus YMR125W, strain sto1, stronger effect = lower value 0.993 | S. cerevisiae deletion strains, locus YMR129W, stronger effect = lower value 0.995 | S. cerevisiae deletion strains, locus YMR205C, strain PFK2, stronger effect = lower value 0.991 | S. cerevisiae deletion strains, locus YMR223W, strain ubp8, stronger effect = lower value 1.01 | S. cerevisiae deletion strains, locus YMR231W, strain pep5, stronger effect = lower value 0.993 | S. cerevisiae deletion strains, locus YMR263W, strain SAP30, stronger effect = lower value 0.991 and 0.983 | S. cerevisiae deletion strains, locus YMR307W, strain GAS1, stronger effect = lower value 1.06 | S. cerevisiae deletion strains, locus YNL067W, strain RPL9B, stronger effect = lower value 0.986 | S. cerevisiae deletion strains, locus YNL071W, strain lat1, stronger effect = lower value 1 | S. cerevisiae deletion strains, locus YNL128W, strain TEP1, stronger effect = lower value 0.976 | S. cerevisiae deletion strains, locus YNL153C, strain GIM3, stronger effect = lower value 0.983 and 1.07 | S. cerevisiae deletion strains, locus YNL175C, strain NOP13, stronger effect = lower value 0.986 | S. cerevisiae deletion strains, locus YNL183C, strain NPR1, stronger effect = lower value 0.891 | S. cerevisiae deletion strains, locus YNL209W, strain ssb2, stronger effect = lower value 1 | S. cerevisiae deletion strains, locus YNL224C, strain SQS1, stronger effect = lower value 1.01 | S. cerevisiae deletion strains, locus YNL233W, strain BNI4, stronger effect = lower value 0.991 | S. cerevisiae deletion strains, locus YNL248C, strain rpa49, stronger effect = lower value 1.01 | S. cerevisiae deletion strains, locus YNL250W, strain rad50, stronger effect = lower value 0.988 | S. cerevisiae deletion strains, locus YNL271C, strain bni1, stronger effect = lower value 1 | S. cerevisiae deletion strains, locus YNL298W, strain CLA4, stronger effect = lower value 0.985 | S. cerevisiae deletion strains, locus YNL307C, strain MCK1, stronger effect = lower value 1.01 | S. cerevisiae deletion strains, locus YNL322C, strain KRE1 (second series), stronger effect = lower value 0.983 | S. cerevisiae deletion strains, locus YNL322C, strain KRE1, stronger effect = lower value 0.989 | S. cerevisiae deletion strains, locus YNR049C, strain mso1, stronger effect = lower value 1 | S. cerevisiae deletion strains, locus YNR052C, strain pop2, stronger effect = lower value 0.986 | S. cerevisiae deletion strains, locus YOL006C, strain TOP1, stronger effect = lower value 0.991 | S. cerevisiae deletion strains, locus YOL012C, strain htz1 1.95 | S. cerevisiae deletion strains, locus YOL147C, strain pex11, stronger effect = lower value 1.01 | S. cerevisiae deletion strains, locus YOR001W, strain rrp6, stronger effect = lower value 1 | S. cerevisiae deletion strains, locus YOR061W, strain CKA2, stronger effect = lower value 0.97 | S. cerevisiae deletion strains, locus YOR069W, strain VPS5, stronger effect = lower value 0.997 | S. cerevisiae deletion strains, locus YOR070C, strain gyp1, stronger effect = lower value 0.988 | S. cerevisiae deletion strains, locus YOR080W, strain dia2, stronger effect = lower value 0.992 | S. cerevisiae deletion strains, locus YOR083W, strain WHI5, stronger effect = lower value 1.02 | S. cerevisiae deletion strains, locus YOR106W, strain vam3, stronger effect = lower value 0.987 | S. cerevisiae deletion strains, locus YOR136W, strain idh2, stronger effect = lower value 0.995 | S. cerevisiae deletion strains, locus YOR144C, strain elg1, stronger effect = lower value 1 | S. cerevisiae deletion strains, locus YOR184W, strain ser1, stronger effect = lower value 1 | S. cerevisiae deletion strains, locus YOR231W, strain MKK1, stronger effect = lower value 0.991 | S. cerevisiae deletion strains, locus YOR265W, strain rbl2, stronger effect = lower value 0.986 | S. cerevisiae deletion strains, locus YOR270C, strain vph1, stronger effect = lower value 1.02 | S. cerevisiae deletion strains, locus YOR290C, strain snf2, stronger effect = lower value 0.965 | S. cerevisiae deletion strains, locus YOR316C, strain cot1, stronger effect = lower value 0.993 | S. cerevisiae deletion strains, locus YPL051W, strain arl3, stronger effect = lower value 0.992 | S. cerevisiae deletion strains, locus YPL055C, strain LGE1, stronger effect = lower value 0.976 | S. cerevisiae deletion strains, locus YPL078C, strain atp4, stronger effect = lower value 1 | S. cerevisiae deletion strains, locus YPL106C, strain sse1, stronger effect = lower value 0.97 | S. cerevisiae deletion strains, locus YPL240C, strain hsp82, stronger effect = lower value 1 | S. cerevisiae deletion strains, locus YPL241C, strain CIN2, stronger effect = lower value 0.995 and 1.01 | S. cerevisiae deletion strains, locus YPL256C, strain CLN2, stronger effect = lower value 0.969 | S. cerevisiae deletion strains, locus YPR119W, strain clb2, stronger effect = lower value 0.993 | S. cerevisiae deletion strains, locus YPR141C, strain kar3, stronger effect = lower value 0.992 | S. cerevisiae deletion strains, locus YPR163C, strain tif3, stronger effect = lower value 1 | S. cerevisiae deletion strains, locus YPR167C, strain met16, stronger effect = lower value 0.996 | S. cerevisiae deletion strains, strain wtn01, stronger effect = lower value 0.99 | S. cerevisiae strains, strain wild type, stronger effect = lower value 0.998
